Measurements reported in ChEMBL document CHEMBL3988442, “University of Dundee, Small-Polar-MMV Screening Library” (2021).

Tests used:
[1] = molecular target: T1, Aspartate--tRNA(Asp/Asn) ligase (Mycobacterium tuberculosis (strain ATCC 25618 / H37Rv)) (UniProt P9WFW3); test: Assay for Asp RNA synthetase-1 from Mycobacterium tuberculosis; type: functional; design: scale not given: direction of the effect not stated beside the values; settings: 30 µM; also: in the data most compounds retested in dose-response had high values
T1 sequence (whole entry): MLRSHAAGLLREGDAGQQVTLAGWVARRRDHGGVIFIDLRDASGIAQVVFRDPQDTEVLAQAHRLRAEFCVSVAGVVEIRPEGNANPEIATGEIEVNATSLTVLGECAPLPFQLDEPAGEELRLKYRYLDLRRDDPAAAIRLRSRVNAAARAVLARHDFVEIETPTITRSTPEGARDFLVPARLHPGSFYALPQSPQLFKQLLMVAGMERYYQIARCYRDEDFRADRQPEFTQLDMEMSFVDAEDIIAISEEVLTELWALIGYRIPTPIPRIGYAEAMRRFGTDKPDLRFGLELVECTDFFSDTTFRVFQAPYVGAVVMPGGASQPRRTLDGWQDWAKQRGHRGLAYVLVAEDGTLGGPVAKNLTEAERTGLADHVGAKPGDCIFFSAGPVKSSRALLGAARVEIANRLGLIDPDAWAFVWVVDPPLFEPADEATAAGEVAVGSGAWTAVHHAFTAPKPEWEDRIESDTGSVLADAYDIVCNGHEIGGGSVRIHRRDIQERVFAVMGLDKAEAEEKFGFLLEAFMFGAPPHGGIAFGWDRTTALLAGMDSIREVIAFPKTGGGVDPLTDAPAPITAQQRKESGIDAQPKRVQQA

[2] = molecular target: Shiga toxin 2 (Escherichia coli O157:H7) (UniProt P09385+P09386); test: E. coli 0.157:H7 Shiga Toxin SOP - stx2 screening assay; type: functional; design: scale not given: direction of the effect not stated beside the values; settings: 30 µM

SMILES | Percent Effect [1] [%] | Percent Effect [2] [%]
CN(CC(N)=O)S(=O)(=O)c1ccc(F)cc1Cl | -2.44 | -10.3
CNC(=O)CS(=O)(=O)C1CCN(S(=O)(=O)c2ccccc2Br)CC1 | -6.53 | -14
CC(C)NC(=O)N1CC[C@@H]2CN(Cc3ccccc3)S(=O)(=O)[C@@H]2CC1 | -3.29 | -5.27
O=S(=O)(CCN1CCOC(Cn2cccn2)C1)C(F)(F)F (configuration not stated) | 8.08 | 191
CN1CC(=O)N(c2cnn(C)c2)CC12CCN(Cc1ccccc1)C2 (configuration not stated) | -0.707 | -5.72
Cc1nc(C)n(CC2CCCN2Cc2nc(C3CC3)no2)n1 (configuration not stated) | 0.278 | -16.4
CN(C)C(=O)c1ccc2c(c1)N(C)C(CC(=O)NCCC(C)(C)C)CO2 (configuration not stated) | 0.279 | 5.86
CCc1ccc(CN(CCCn2ccnc2)Cc2ccc(C)s2)o1 | 2.1 | -1.1
c1cnn(CC2CN(Cc3ccc(-n4ccnc4)cc3)CCO2)c1 (configuration not stated) | -1.11 | -7.92
O=C(N1CCOCC1)N1CCc2ncnc(NC3CC3)c2CC1 | 6.32 | -39.4
CN(C)C1CCN(C(=O)NCc2ccccc2Cn2cncn2)CC1 | -2.31 | 0.165
CCc1nccn1C1CCCN(C(=O)c2cnc3ccccc3n2)C1 (configuration not stated) | 1.02 | 11.4
COc1cc(C(=O)N(Cc2ccco2)C2CC2)cc2c1OCCO2 | 1.56 | -6.37
O=C(C1CCS(=O)(=O)C1)N1CCN(c2cnccn2)CC1 (configuration not stated) | 0.204 | 25.5
Fc1cnc(N2CCOCC3(CCCN(c4nncs4)C3)C2)nc1 (configuration not stated) | -3.89 | 6.61
Cc1nccn1-c1cc(CNC(=O)C(C)(C)C)ccn1 | 10.6 | -3.04
O=C(N1CCOCC1)[C@@]12CCO[C@@H]1CCN(Cc1ccccc1F)C2 | -6.79 | -21.7
CNC(=O)[C@@]12CCC3(CCN(C(C)=O)CC3)[C@@H]1CN(S(C)(=O)=O)C2 | -0.917 | -15.9
CC1CN(c2ccc(CNC(=O)c3ccn(C)c(=O)c3)cn2)CCO1 (configuration not stated) | -6.51 | -19.6
Cc1nc(C2CCCN2CCCS(=O)(=O)N(C)C)no1 (configuration not stated) | -1.34 | -7.71
O[C@]1(c2ccccn2)CC[C@@H]2CN(Cc3cccc4ncccc34)C[C@@H]21 | 0.581 | -21.3
O=C(NCc1csc(Br)c1)c1ccncc1 | -0.335 | -44.3
CC(O)CN1CCN(C(=O)c2cc3ccccc3[nH]c2=O)CC1 (configuration not stated) | -2.04 | 2.32

SMILES | Percent Effect [1] [%] | Percent Effect [2] [%]
CSc1ncccc1C(=O)N1C[C@H]2CC[C@@H]1CN(c1ncccn1)C2 | 4.84 | -56.4
Cc1nc(CN2CC3(CCN(c4ncc(F)cn4)C3)CC2=O)cs1 (configuration not stated) | 3.16 | -4.09
Cc1csc(N2CCN(Cc3cnc(C)s3)CC2C)n1 (configuration not stated) | 3.68 | 13.7
CCCNC(=O)c1cnc(N(C)C)nc1COC | -0.929 | -6.54
Cc1noc(C)c1C(=O)NCC(O)c1ccc(F)cc1F (configuration not stated) | -2.01 | 20.4
CC(C)c1noc(CN(Cc2cccs2)C2CC2)n1 | -0.416 | -48.4
CCCc1nc(CN2CCN(Cc3noc(CCC)n3)CC2)no1 | -5.2 | -39.2
Cc1cc(-c2cnn(CCNC(=O)c3cccnc3)c2C2CC2)on1 | 0.491 | -2.62
COc1cc(N2C[C@@H]3COC[C@]3(COCc3cccc(C)n3)C2)ncn1 | -0.107 | -2.46
O=C1CC(c2ccncc2)c2c(c(C(=O)O)cn2-c2ccc(F)cc2)N1 (configuration not stated) | 2.32 | -17.3
CC(C)(C)NC(=O)C1CSCN1S(=O)(=O)c1cccc(F)c1 (configuration not stated) | 10.2 | -19.4
CC(NC(=O)NCCOc1ccc(F)c(F)c1)c1nncn1C (configuration not stated) | -4.5 | 27.5
O=C(NCC1CC1)C1CN(C(=O)c2ccncc2)CC12CCOCC2 (configuration not stated) | 3.22 | -21.5
O=C(O)C1CCCCN1C(=O)c1cccc(C(F)(F)F)c1 (configuration not stated) | -1.94 | 33.5
O=C(c1cccc(N2CCCC2=O)c1)N1CCCC(n2cncn2)C1 (configuration not stated) | -4.55 | 17.8
CC(C)n1ccnc1CN1CCCN(C(=O)c2nccnc2N)CC1 | -6.9 | -13.7
COc1cc2cc(C(=O)O)n(C)c2c(OC)c1OC | -3.95 | 1.12
CCOCCCn1c(NC(=O)c2scnc2C)nc2ccccc21 | -5.62 | -30.2
Cc1ccccc1C(=O)CN1C(=O)c2ccccc2CS1(=O)=O | 0.881 | -11.1
COc1ccc(CN(C)CC2(O)CCN(C(=O)c3cccn3C)C2)cc1 (configuration not stated) | 2.04 | -5.84
CCN(CC1CCOC1)C(=O)c1cccnc1N1CCOCC1 (configuration not stated) | -1.66 | 25.6
COc1ccccc1C(=O)N(C)Cc1ncc(C)c(OC)c1C | -4.81 | 11.8
Cn1nc2c(cc1=O)CN(Cc1nc(C(C)(C)C)no1)CC2 | 50.6 | 0.187
